# Over roughly 33,000 sequences, “E-score (dimensionless, -0.5 to 0.5)” has its median near -0.058; the highest 2% begin near 0.35. The sample as a whole holds a higher share of the highest values than the screen did.
# System: MvaT
# Assay: PBM 8-mer E-score (mean of HK and ME arrays) (E-score (dimensionless, -0.5 to 0.5)); higher = stronger relative binding preference
# Procedure, shortened: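 Full-length P. aeruginosa MvaT, with glutathione S-transferase fused to its N-terminus (cloned into pTH6838 by isothermal assembly), was tested by protein binding microarray using a previously described protocol. Two universal double-stranded 60-mer arrays (ME and HK) were used, each with a constant 25-mer primer region and a variable 35-mer region covering all 8-mers. The rank-based 8-mer E-score (-0.5 to 0.5) is the mean of the two arrays, parsed with a custom Python script.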
row,Sequence,PBM 8-mer E-score
1,TAAGTATA,0.282
2,AAGGGGTA,-0.15
3,CCATATAC,0.153
4,CAGTTCAA,0.0238
5,AACGTAGT,0.000134
6,ACGACTAG,-0.185
7,CTATACTC,-0.0354
8,AAAGTTAC,0.212
9,AACATGTC,-0.0784
10,CTATATTC,0.204
11,GATACAAA,0.247
12,CTAGTTTA,0.306
13,CATTTTAA,0.176
14,GGACAGTA,-0.0349
15,AACTACCA,0.17
16,CATGATGC,-0.011
17,ATTTATTG,0.379
18,GAATAAGC,0.194
19,AATAGTAG,0.294
20,ATTTAACG,0.255
21,AGTACAGG,0.0418
22,AATAGTTA,0.387
23,CCGCAAGA,-0.078
24,CTATTATC,0.263
25,GTTAAAGA,0.11

row,Sequence,PBM 8-mer E-score
1,AACAACTC,0.185
2,CATATATA,0.451
3,CCCCAAAA,-0.131
4,ATTTCTGC,0.125
5,AACATTAG,0.234
6,TAGTCGGA,-0.0242
7,AGATATTA,0.412
8,AGAATTAG,0.00537
9,AATACAGC,0.247
10,ATCCATGC,-0.188
11,ATTAATTA,0.461
12,AAAGAGTC,0.0357
13,AATTTCCC,0.207
14,GTGAGCTA,-0.209
15,ACTTATAA,0.419
16,CGCAACCC,-0.0943
17,CATATATG,0.449
18,CAAAATAA,0.343
19,TGAATTAA,0.376
20,ACACCTCC,-0.0337
21,AATATTCA,0.312
22,ATGGCACA,-0.0727
23,AGCTGGGG,-0.186
24,ACATGTAA,0.361
25,AAAATATA,0.43

row,Sequence,PBM 8-mer E-score
1,CAAGCACG,-0.238
2,GGTTTATA,0.242
3,AATTTAAC,0.31
4,AGTTACTG,0.282
5,CGGAAAAG,0.00958
6,AGTTAAGG,0.135
7,CTGATACA,0.0751
8,ACATTTCA,0.153
9,CTTAATTA,0.454
10,GAATAGAA,0.105
11,ATAGCAGC,0.0386
12,GGCGTGGA,-0.173
13,CCTGCACG,-0.224
14,ACAACCTG,-0.038
15,ATCATATA,0.338
16,GAATATCC,0.0901
17,ATTTCGTC,0.0525
18,GATTTACA,0.072
19,CTTATACA,0.229
20,GAGTTTAA,0.235
21,ACTTGGTA,-0.109
22,CTAAAATC,0.148
23,GGAAGTTA,0.227
24,GAATTACA,0.175
25,CTATGTTA,0.278

row,Sequence,PBM 8-mer E-score
1,CCTTTAAA,0.211
2,ACGTATGA,-0.1
3,CCTCGAGC,-0.149
4,GCAATTAA,0.324
5,ACAATTAT,0.378
6,GTAAAATA,0.345
7,ATCGAATC,-0.0636
8,AATCCGCC,-0.0734
9,CAACCCGA,-0.0421
10,CATAATTC,0.223
11,TAAATAGA,0.291
12,ATATACAG,0.379
13,ACTATGTG,0.172
14,AGTGCTAC,-0.0841
15,AAAGTTAA,0.353
16,ATTGAAAG,0.195
17,TAATATCA,0.421
18,ATAAATCC,0.25
19,AAATTTTA,0.35
20,AATAAGAG,0.222
21,CAACTTAA,0.31
22,ATATATCC,0.38
23,CCGCGCCC,-0.155
24,TGTTAACA,0.33
25,ACTATAGA,0.127

row,Sequence,PBM 8-mer E-score
1,GGATATTA,0.332
2,GCGGGGAA,-0.103
3,CTATTTCA,0.00869
4,CATATGCA,0.164
5,ATAATTAC,0.378
6,CTCCACTC,-0.232
7,CAAATTAG,0.18
8,ATATAAAG,0.382
9,AATATACT,0.421
10,AGATATAA,0.373
11,AAATATCT,0.277
12,GAATCAAA,0.13
13,CGACTCAA,-0.0083
14,AATACACG,0.159
15,ATAATAGA,0.364
16,TCGCCAAA,-0.0154
17,ATAATATG,0.435
18,ATAACTCG,0.255
19,AGTTATGC,0.246
20,AAATTTAC,0.11
21,ACAATACT,0.223
22,CATATTTA,0.371
23,AATATTCC,0.375
24,CAAAGTTA,0.265
25,TAACAGGA,0.223

row,Sequence,PBM 8-mer E-score
1,AATTATCC,0.296
2,TAATTACA,0.384
3,AAACTTAA,0.326
4,GATTTTAA,0.248
5,CCTATATC,0.0838
6,GATTCTGC,-0.159
7,AAACATAG,0.216
8,AGTCCGAG,-0.29
9,ATGCGCGG,-0.207
10,CTAATTGA,0.11
11,ATATGTAC,0.368
12,AAAACCTT,0.103
13,GTAGGCAA,-0.171
14,GAATAGTA,0.229
15,ATTATACG,0.274
16,ATTATGTG,0.261
17,CATATTAA,0.418
18,ACTCTGGC,-0.165
19,GCTTATAA,0.418
20,CGCCCCTC,-0.202
21,ATTTATTC,0.295
22,AAAATTTA,0.311
23,CATAAAAA,0.179
24,AGCAAAAA,0.0929
25,AACTCGTC,0.0126

row,Sequence,PBM 8-mer E-score
1,AAAACTGT,0.0621
2,GTATAAAC,0.316
3,AATTTTTG,0.194
4,AATATTGC,0.307
5,AATATAAA,0.451
6,GCTATTTA,0.252
7,AAGAGGTC,-0.209
8,ACTTATAC,0.326
9,CATTATTC,0.363
10,ATAAACTG,0.175
11,ATTAAAAA,0.321
12,ACAACTGA,0.0852
13,AGGCACCA,-0.116
14,AATTGCAA,0.179
15,GCATAATA,0.339
16,AGTATTAG,0.27
17,AAAAGTAA,0.28
18,ATATACAA,0.406
19,CAATACTA,0.172
20,ACATATGC,0.129
21,ATAATTGG,0.308
22,ACTACTGG,0.0326
23,CTAACTTA,0.379
24,ATAGTTTA,0.35
25,TGTATACA,0.351

row,Sequence,PBM 8-mer E-score
1,ACTTAAAG,0.159
2,ATTTAAAG,0.354
3,TCCTGTCA,-0.158
4,ATCTTCAA,0.0478
5,GCGATATA,0.361
6,TCATATGA,0.204
7,GAGTAATA,0.287
8,CTCCGCCA,-0.247
9,GATTATTA,0.391
10,ACTAACTC,0.118
11,GTATGTTA,0.288
12,CCCTAAGA,-0.184
13,AACTTTAG,0.211
14,ACCTATAA,0.208
15,CATATCAC,0.15
16,ACAGGTGC,-0.152
17,CACGGGGA,-0.0937
18,CCCGCGTA,-0.177
19,ATAAACTC,0.269
20,AATTGCTG,0.0923
21,AACATATG,0.254
22,GCAGGACC,-0.179
23,AACATATA,0.419
24,ACGTAAAC,-0.0262
25,GACATAGA,0.0048

row,Sequence,PBM 8-mer E-score
1,ACGAACGA,-0.115
2,AGATATAC,0.155
3,AGTGGGCA,0.0126
4,AAAAAAAT,0.227
5,CAACTCCA,-0.0538
6,TAATAGTA,0.362
7,ATATTATC,0.439
8,ATTAAGAG,0.297
9,ATGTAGTC,0.1
10,CATATAAG,0.35
11,CTGTCCAC,-0.113
12,AGAATAAG,0.252
13,GTATTCTA,0.112
14,AACATAGT,0.25
15,CTATTGTA,0.34
16,AATAATCA,0.259
17,AAGTTTCA,0.303
18,AGATCTCC,-0.204
19,AAATATCA,0.304
20,AGTATTTA,0.33
21,ATTTGTTC,0.206
22,ATCAGGCG,-0.0225
23,ATGTTAAC,0.363
24,AACAAAAT,0.35
25,GCGACTCC,-0.217

row,Sequence,PBM 8-mer E-score
1,AGGATAAG,0.0764
2,CTATAGTC,-0.0729
3,GGACTCCC,-0.283
4,CTGTTATC,0.0487
5,ACTATTAG,0.26
6,ACTACTTC,0.117
7,GGGCTGAA,-0.257
8,AGAGGCTG,-0.304
9,ATCTGCTA,0.109
10,ATACACAA,0.154
11,CACAAATA,0.338
12,ACTACTTA,0.377
13,GCCTCGTA,-0.109
14,CTTTATTA,0.402
15,GATATCAC,0.119
16,GCACATTA,0.19
17,ATATTTAG,0.342
18,ATGGAGAC,-0.0433
19,AACCACCG,-0.0371
20,CCATTAAA,0.329
21,AGTGTTTC,0.161
22,ATAAGTGC,0.178
23,TGCAGGCA,-0.0892
24,AAGTAGGT,0.0927
25,CTATTAGA,0.208

row,Sequence,PBM 8-mer E-score
1,CTTTTGTC,0.0941
2,AATTAAAT,0.452
3,CGGTCCGA,-0.24
4,AACTTTCA,0.351
5,GAACATTC,-0.0126
6,AGGTTCCG,-0.212
7,TATTAGGA,0.247
8,ATGATAAT,0.292
9,AGATAATC,0.136
10,CTATATAC,0.377
11,TAAATTAA,0.437
12,AATTATGG,0.285
13,CTAAAATA,0.353
14,GTGTTACA,0.244
15,GATACCGA,0.0372
16,GTTTCGCA,-0.0431
17,CCGCAAAG,-0.132
18,AACTGGGG,-0.149
19,AATGGGGT,0.0941
20,AGAATAAT,0.411
21,CACTTAGC,-0.0629
22,CGGTTATA,0.224
23,GGGATTAA,0.144
24,GCATCCCC,-0.212
25,GAACGTTA,0.207

row,Sequence,PBM 8-mer E-score
1,ATTAAATC,0.382
2,AGTATAGA,0.0904
3,ACGGCAAC,-0.107
4,AGTCCGTC,-0.103
5,GAGCCATA,-0.0175
6,CGAATTTA,0.157
7,ACGCAGTG,-0.257
8,GCGCCACC,-0.15
9,CCTAACCG,-0.115
10,ATCAATTA,0.319
11,AGCATATC,-0.0071
12,AAGTAGAC,0.0778
13,GGTCCTCA,-0.193
14,GAAATTAA,0.331
15,AAAAATAG,0.0973
16,AATATTTC,0.404
17,GCTTATTA,0.254
18,ACTAATTC,0.227
19,TAATACTA,0.37
20,ATTAATCG,0.336
21,ACGGATAT,0.113
22,GCTATAAC,0.13
23,AATAAGAT,0.356
24,ATCTCATA,-0.00882
25,GCTAGGCA,-0.187

row,Sequence,PBM 8-mer E-score
1,AATTCTAG,0.157
2,GAACTTGA,0.266
3,AAAATACT,0.272
4,ATGATCGG,-0.174
5,GACCGCTA,-0.115
6,GACCCAGC,-0.26
7,GTTTCACA,-0.00657
8,ACAATTAG,0.315
9,GCCGCTGA,-0.231
10,CAGTTATC,0.131
11,CTTTAATA,0.344
12,CACTTATC,0.14
13,AACTATAG,0.236
14,GCGTGGAC,-0.192
15,TAATAGAA,0.254
16,CGCACCCG,-0.242
17,ATCATAAT,0.245
18,AATATCAA,0.338
19,ACGTATAC,0.136
20,GTACCTTA,0.119
21,TACTGTAA,0.336
22,CAAAGTAG,0.0209
23,GCAGCTAA,0.0363
24,ATAGTGTG,0.179
25,CGATATAA,0.395

row,Sequence,PBM 8-mer E-score
1,CTATAATC,0.295
2,GGTTATAA,0.344
3,AGTTATTG,0.312
4,AAATGACT,0.114
5,CGGCTTGA,-0.132
6,AATCCCCG,-0.164
7,AGTAATAT,0.418
8,TATTTTCA,0.277
9,AGAAATCA,-0.0327
10,AGCCACCA,-0.0502
11,ACAATAAT,0.401
12,AAATAGTT,0.351
13,AAGTAATA,0.379
14,GATTGTTA,0.204
15,CCTAATAC,0.104
16,AATTATTG,0.351
17,ATAATGCA,0.36
18,GATATAGA,0.206
19,AAATAATG,0.387

# From the supplement of paper PMC4466236
